tested on: THRa homodimer (NR concentration 90 nM); experiment: PBM binding z-score (relative to random genomic background probes); higher = stronger binding; sequences stand for … in GC…GCGATTGACAGCGTAGAATGAAGG
How it was run: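 Custom Agilent 4×180K protein-binding microarrays carried double-stranded probes. Their 34-nt variable regions held direct-repeat seeds, single-nucleotide variants, half-site ablations and random human genomic background sequences. Arrays were incubated 1 h with ligand-free nuclear receptor dimers in PBS pH 7.4, 2% milk, 0.02% Triton X-100, 1 mM DTT, 0.2 mg/mL BSA and 0.4 mg/ml salmon testes DNA. Antibodies against each partner (one per run) detected binding, and scanned fluorescence was regression-normalized. Binding z-scores use random background probes as reference.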

Sequence | PBM binding z-score
TATACAGGGTCAAAGGCCAGTGTACGAATGTCGA | 0.905
AGAACGAGGGCACTCTGAGTTGATAGCAGAGTAG | -0.153
CCTAGTTGGTCAGGCGGTCACACACCGGATATGA | 0.129
CCTCGGAGGACAACAGGAGGTCAGAGCAGCCAGA | 1.04
GCAGACAGGTGAAACGTAGGTAACTCAGGGTGGC | -0.606
GATACAGGGTCAGTTAGAGGCCAGAGTATGGAAA | 0.565
CGAACTAGGTCATCCAGGGCAGTGAATACATTGA | 1.25
TCTCGGAGGACACTAAGGTCAGAGCTTTCCAGAG | 3.11
CAAACTAGGTCAAGAGGGCAAAGTCCGCTTCCCG | 1.03
GCATATAGGTAATACAAGGAGAAAGTCCGATTGT | -0.606
TCTTGTAGATCATCAGGTTAAGAAAGCTGGCCAA | 0.613
CTCGAAATGTCGGTTGAGGTGAGTATACGGATAA | 1.36
AGAATGAGGTGACCAAAGATCAGGGAAACGCTTG | 0.878
TCATACAGGTGAAGGTAACTCAGGTACGCAGTCG | 0.594
ACAAACAGGTGATGAAGGTAACTCAGGCTATCAT | 0.203
ATACCAAGGTGATCGTGAGGTCGTTCATACTAAC | 2.71
ATCGCAAGGTCGAAGGTGAGTATACCCACCCGAA | -0.0109
CATACAGGGTCAGCTAGGCTAGAGTAGGGACGGC | 1.02
CCGAGTTGGTCAGGAGGTCACACACCGGATATGA | 2.02
CCGACTGGGGTAAAGGTTACCATACTCAGTACGA | -0.0216
TCTTGTAGCTCAAGCAGGTTAAGAAAGCCTGAGT | -1.07
CAAACTAGGTCAAAGGTCGAAGTCGAGCCAACCA | 0.604

Reference: the supplement of paper PMC6555819
